# Reference: ChEMBL document CHEMBL3988442, “University of Dundee, Small-Polar-MMV Screening Library” (2021)
# In all, about 69,000 compounds went through this assay and about 950 (1.4%) showed an effect of 50% or more. The sample holds strong results, similar compounds and a random draw of the others, so the mix is not that of the screen.
# Test system: Mycobacterium tuberculosis
# Assay: Cornell M. t heat shock assay; also: in the data most compounds retested in dose-response had high values
# Type: functional, organism-based
# Set-up: dose or concentration left out as unconfirmed
row,SMILES,Percent Effect
1,COc1ccccc1N1CCC(CNCc2cccc(OC)c2OC)C1 (stereo not given),81.84%
2,COc1c(C)cnc(CN2CCCC2c2noc(C3CC3)n2)c1C (stereo not given),-0.8434%
3,CN(C)CCN1CCCC12CCN(C(=O)c1cccnc1)CC2.O=C(O)C(F)(F)F.O=C(O)C(F)(F)F,-6.366%
4,Cc1ccc(C)c(-n2ncc(C(=O)N(C)CCc3ccccn3)c2N)c1,29.21%
5,COc1cc(C(=O)NCc2ccc3c(c2)CCCN3C)cc(OC)c1Br,-0.1722%
6,Cn1ccnc1CN(Cc1ccccn1)Cc1ccccc1Cl.O=C(O)CC(O)(CC(=O)O)C(=O)O,102.4%
7,CN(Cc1cccc2cccnc12)C1CCS(=O)(=O)C1.O=C(O)CC(O)(CC(=O)O)C(=O)O (stereo not given),-10.77%
8,O=C(Nc1cccnc1)[C@H]1C[C@@H]2CN(S(=O)(=O)C3CC3)C[C@H]1O2,-11.95%
9,O=C(CCn1c(=O)oc2ccccc21)NCC(O)c1ccc(Cl)cc1 (stereo not given),-3.948%
10,Cc1ncccc1-c1cc2cccnc2n1CCCNC(=O)C(C)(C)C.Cl,11.8%
11,Cc1ccc(C(C)NC(=O)Cc2c(C)nc3cc(=O)[nH]n3c2C)s1 (stereo not given),66.66%
12,OCc1csc(N2CCCC(COc3cccc(F)c3)C2)n1 (stereo not given),-18.57%
13,CC(C)CN1Cc2nc(N3CCCC3)ncc2C1=O,-13.83%
14,CN(C)C(C(=O)Nc1nccs1)c1c(F)cccc1Cl (stereo not given),71.6%
15,CN(C)[C@@H]1CN(C(=O)Cc2ccc(F)cc2)[C@@H]2CCCO[C@H]12.O=C(O)C(F)(F)F,-22.98%
16,CCc1n[nH]c(C(=O)NCCn2ccc(C)n2)c1C,-5.809%
17,Cc1cc(-c2cnn(CCNC(=O)C3CC3)c2C2CC2)on1,-1.703%
18,Fc1cccc(CN2CCC(c3n[nH]c4ncccc34)CC2)c1F,-15.12%
19,Cc1noc(C)c1CN1CCN(C(=O)CCn2cncn2)CC1,-3.616%
20,Cc1cc2cccc(NC(=O)N3CC[C@@H]4CC[C@H](C3)N4C)c2o1,25.84%

row,SMILES,Percent Effect
1,Nc1nc(CN2CCCC2Cn2cncn2)nc2ccccc12 (stereo not given),-4.506%
2,CC(C)(C)OC(=O)NCC1CCCCN1Cc1ccncc1 (stereo not given),24.03%
3,Br.O=C(O)c1csc(NCCc2ccccc2)n1,78.91%
4,O=C(NC1CCCC1)c1nc2c(o1)CN(CCO)C2,51.46%
5,O=C(O)C(F)(F)F.c1ccc(CN2Cc3nccn3CC(Cn3cncn3)C2)nc1 (stereo not given),-29.71%
6,C1CN(CC2CC2)C(COCC2CC2)c2nnn(CC3CC3)c21.O=C(O)C(F)(F)F (stereo not given),-14.94%
7,CCCC(=O)N1C[C@@H]2CCN(c3cnccn3)C[C@@H]2C1.O=C(O)C(F)(F)F,-8.378%
8,O=C(O)C(F)(F)F.O=C(O)C(F)(F)F.O=C(c1c[nH]cn1)N1CCC(F)(F)C2(CCN(c3ccccn3)C2)C1 (stereo not given),6.804%
9,Cc1nc(C)n(CC2CCCN2Cc2nc3ccccc3c(=O)[nH]2)n1 (stereo not given),-31.26%
10,CCCC(O)CN1CCC(=O)N(CC2CC2)Cc2cc3c(cc21)OCO3 (stereo not given),15.68%
11,Fc1ccc(CN2C[C@@H](OCc3ccccn3)[C@H]3COC[C@H]32)cc1.O=C(O)C(F)(F)F.O=C(O)C(F)(F)F,25.12%
12,CCCOC1CCCN(c2ccnc(C(=O)NCc3ccco3)c2)C1 (stereo not given),56.57%
13,COCCn1cc(C(=O)N2CCCC2c2cccc(F)c2)ccc1=O (stereo not given),-4.621%
14,O=C(NCc1cccs1)[C@H]1CO[C@H]2CCN(C3CCCC3)C[C@H]2C1.O=C(O)C(F)(F)F,16.16%
15,Cc1noc(NC(=O)c2cccc(Br)c2)n1,106.8%
16,Cc1cc(N[C@H]2CCCN(Cc3ccccc3)C2)n2nc(C)cc2n1,37.52%
17,CN(C)C(=O)CN1C(=O)CCC12CCN(Cc1ccsc1)CC2.O=C(O)C(F)(F)F,-0.1041%
18,C[C@]1(O)CN(Cc2ncc[nH]2)CC[C@@H]1Oc1cccc(F)c1,-7.197%
19,CCN1CCn2c(C)cnc2C12CCN(C(=O)COC)CC2.O=C(O)C(F)(F)F.O=C(O)C(F)(F)F,-13.45%
20,Cc1ccc(CN2CC[C@@H]3OCCN(Cc4ccncc4)[C@H]3CC2)s1.O=C(O)C(F)(F)F.O=C(O)C(F)(F)F.O=C(O)C(F)(F)F,43.06%

row,SMILES,Percent Effect
1,CCc1cc(N(C)Cc2ccnc(C)c2)n2nc(C)c(C)c2n1,28.31%
2,Cn1ccnc1C(NCc1ccc(Br)cc1)c1ccccc1 (stereo not given),112.1%
3,Cc1nc(C)n(CC2CCCCN2Cc2ncc(C(C)(C)C)o2)n1 (stereo not given),-15.1%
4,CN(C)C(C(=O)N1CCCC1)c1ccccc1F (stereo not given),12.45%
5,COc1ccc(CN2CC[C@H]3[C@H]2CCN3C(=O)c2cnn(C)c2)cc1.O=C(O)C(F)(F)F,1.435%
6,Cl.N[C@@H](Cc1ccccc1)c1nnc(S(=O)(=O)Cc2cccc(Cl)c2)o1,-4.264%
7,Cc1nc(C2CCCN2CCc2ccccn2)no1 (stereo not given),-5.804%
8,Cc1noc(C)c1CN1C(=O)[C@H]2CC[C@@H]1CN(Cc1cccnc1N)C2,4.913%
9,O=S(=O)(N1CCOCC1)N1CCCC(c2ccccn2)C1 (stereo not given),-20.74%
10,CCn1nc(C)c(NC(=O)c2cc(NC(=O)C3CC3)n(C)n2)c1C,-24.03%
11,Cc1noc(C)c1CN1CCO[C@H]2CN(Cc3ccc(F)cc3)C[C@H]21.O=C(O)C(F)(F)F.O=C(O)C(F)(F)F,-6.13%
12,O=C(CCCNC(=O)NCC1CCCO1)Nc1ccc(Cl)cc1 (stereo not given),40.56%
13,Cc1cc(C(F)(F)F)n2nc(C3CCCN3C3CCSCC3)cc2n1.O=C(O)CC(O)(CC(=O)O)C(=O)O (stereo not given),-13.15%
14,Cn1cc(CN2C[C@H]3CCC[C@@]3(COCC3CC3)C2)cn1.O=C(O)C(F)(F)F,12.92%
15,COc1cc(F)ccc1C(C(=O)O)N(C)Cc1ccon1 (stereo not given),98.53%
16,COCCn1ccc2ccc(C(=O)N3CCN(C(C)=O)CC3)cc21,4.647%
17,CNC(=O)[C@H]1C[C@@H]2CN(Cc3ccc(C)cc3)C[C@H]1O2.O=C(O)C(F)(F)F,33.5%
18,CC(C)(C)C(=O)N1CC(=O)N(Cc2ccco2)CC(O)C1 (stereo not given),52.39%
19,Cc1cncc(C(=O)N2C[C@@H]3CN(S(C)(=O)=O)CCO[C@@H]3C2)c1.O=C(O)C(F)(F)F,15.78%
20,Cc1ccccc1NC(=O)c1cncc(C2CCNCC2)n1.Cl,27.66%
